High-throughput results deposited in PubChem BioAssay by Broad Institute.
U2OS ROS induce: inducers of reactive oxygen species in cancer cells; AID 624156; U2OS ROS induction, H2DCF-DA fluorescence; ROS induction (% of piperlongumine), % at 10 µM; 46,000 tested, 2% active; in the data active = ROS induction above about 79%, passing the limit was not always enough;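 also: 0% = DMSO vehicle median and 100% = reference compound median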
Active calls of the source: *. The entries come from a sample that favours hits as a whole.

SMILES | U2OS ROS induce
C[C@@H]1CN([C@H](C)CO)C(=O)c2cc(NC(=O)CCCCCC(=O)Nc3ccccc3N)ccc2O[C@@H]1CN(C)Cc1ccc(Cl)c(Cl)c1 | 51
COC(=O)C(CC#Cc1ccc2c(c1)[C@]1(C(=O)N2)[C@H](C(=O)NC[C@H](O)c2ccccc2)[C@H]2C(=O)O[C@H](c3ccccc3)[C@H](c3ccccc3)N2[C@@H]1c1ccc(OCCO)cc1)C(=O)OC | 23
CC(C)C(NC(=O)c1ccc(CN2CCN(c3ccccc3)CC2)cc1)C(C)C | -3
CN1CCN(NC(=O)CCN2C(=O)/C(=C\c3ccccc3)SC2=S)CC1 | 4
C[C@@H]1CN([C@H](C)CO)C(=O)CCCn2cc(nn2)CO[C@@H]1CN(C)S(=O)(=O)c1ccccc1 | 104*
Nc1nc2c(-c3ccccc3)c(C(F)(F)F)sc2s1 | -6
COC(=O)C1=CN(c2ccc(F)cc2)C=C(C(=O)OC)C1c1cccc(O)c1 | 44
CC[N+]1(CC)Cc2cc3ccccc3cc2C1 | -10
C[C@H](CO)N1C[C@H](C)[C@@H](CN(C)Cc2ccc(C(=O)O)cc2)Oc2c(NC(=O)c3ccc(-c4nccs4)cc3)cccc2C1=O | -7
O=[N+]([O-])c1ccc(N2CCNCC2)cc1NCc1ccccn1 | 6
C[C@@H]1CCCCO[C@H](CN(C)C(=O)C2CCCCC2)[C@@H](C)CN([C@H](C)CO)C(=O)c2cc(NS(=O)(=O)c3ccc(Cl)cc3)ccc2O1 | 35
C[C@@H]1CN([C@H](C)CO)C(=O)Cc2cc(NS(=O)(=O)c3cn(C)cn3)ccc2O[C@@H]1CN(C)Cc1ccc(-c2ccccc2)cc1 | 7
O=c1n(CCCN2CCN(c3cccc(Cl)c3)CC2)nc2ccccn12 | -1
COC(=O)c1c(NC(=O)Nc2ccccc2)sc2c1CCCC2 | 30
CCOc1ccc(NC(=O)C2(c3ccccc3)CCOCC2)cc1 | -8
CC1CCCCN1S(=O)(=O)c1ccc(C(=O)Nc2nc3ccc4ccccc4c3s2)cc1 (configuration not stated) | 13
COc1ccc(N=c2cc(-c3ccc(OC)cc3)oc3ccc(O)cc23)cc1 | 193*
COc1ccc(S(=O)(=O)NC(CC(=O)O)C(C)C)cc1 (configuration not stated) | 7
COc1ccc(NC(=O)N(C)C[C@H]2Oc3ccc(NC(=O)C4CC4)cc3CC(=O)N([C@H](C)CO)C[C@H]2C)cc1 | -15
COC(=O)c1ccc(C2N(Cc3ccccc3)CCN2Cc2ccccc2)cc1 | -7
O=C(C[n+]1ccccc1)Nc1c2c(nc3c1CCC3)CCCC2 | -7
CSc1nnc2c(n1)OC(C)Nc1ccccc1-2 (configuration not stated) | 32
CCCN1CC=C2C(C#N)=C(N)C(C#N)(C#N)C3(C(=O)Nc4ccccc43)C2C1 (configuration not stated) | 38
[N-]=[N+]=NCc1ccccc1C[C@@]1(C(=O)NCc2ccccc2)N=C(c2ccc(OCCCO)cc2)O[C@@H]1c1ccccc1 | 118*
CN(C)C(=O)Cn1c(=O)oc2ccccc21 | -11
C[C@H]1CN([C@@H](C)CO)C(=O)c2cccc(NC(=O)CCCCCC(=O)Nc3ccccc3N)c2O[C@@H]1CN(C)Cc1ccc(-c2ccccc2)cc1 | 91*
C[C@H]1CN([C@@H](C)CO)C(=O)c2cccc(NC(=O)CCCCCC(=O)Nc3ccccc3N)c2O[C@@H]1CN(C)Cc1ccc2c(c1)OCO2 | 108*
C[C@@H]1CN([C@@H](C)CO)C(=O)Cc2cc(NS(=O)(=O)c3ccccc3)ccc2O[C@@H]1CN(C)S(=O)(=O)c1ccc(F)cc1 | 14
